Measurements taken from the supplement of paper PMC3334620.
In all, about 33,000 sequences were measured (“E-score (-0.5 to 0.5)”: median about -0.035, highest 2% from about 0.35 on). For the sample, the highest values were picked, then their nearest neighbours and some sequences at random.

Each sequence was assayed against T1, Pdr3 (UniProt P33200) (assay: PBM E-score (8-mer binding enrichment) (E-score (-0.5 to 0.5)); higher = stronger / more preferred TF binding). Details: protein concentration: 200 nM; construct: GST-full length.
T1 sequence: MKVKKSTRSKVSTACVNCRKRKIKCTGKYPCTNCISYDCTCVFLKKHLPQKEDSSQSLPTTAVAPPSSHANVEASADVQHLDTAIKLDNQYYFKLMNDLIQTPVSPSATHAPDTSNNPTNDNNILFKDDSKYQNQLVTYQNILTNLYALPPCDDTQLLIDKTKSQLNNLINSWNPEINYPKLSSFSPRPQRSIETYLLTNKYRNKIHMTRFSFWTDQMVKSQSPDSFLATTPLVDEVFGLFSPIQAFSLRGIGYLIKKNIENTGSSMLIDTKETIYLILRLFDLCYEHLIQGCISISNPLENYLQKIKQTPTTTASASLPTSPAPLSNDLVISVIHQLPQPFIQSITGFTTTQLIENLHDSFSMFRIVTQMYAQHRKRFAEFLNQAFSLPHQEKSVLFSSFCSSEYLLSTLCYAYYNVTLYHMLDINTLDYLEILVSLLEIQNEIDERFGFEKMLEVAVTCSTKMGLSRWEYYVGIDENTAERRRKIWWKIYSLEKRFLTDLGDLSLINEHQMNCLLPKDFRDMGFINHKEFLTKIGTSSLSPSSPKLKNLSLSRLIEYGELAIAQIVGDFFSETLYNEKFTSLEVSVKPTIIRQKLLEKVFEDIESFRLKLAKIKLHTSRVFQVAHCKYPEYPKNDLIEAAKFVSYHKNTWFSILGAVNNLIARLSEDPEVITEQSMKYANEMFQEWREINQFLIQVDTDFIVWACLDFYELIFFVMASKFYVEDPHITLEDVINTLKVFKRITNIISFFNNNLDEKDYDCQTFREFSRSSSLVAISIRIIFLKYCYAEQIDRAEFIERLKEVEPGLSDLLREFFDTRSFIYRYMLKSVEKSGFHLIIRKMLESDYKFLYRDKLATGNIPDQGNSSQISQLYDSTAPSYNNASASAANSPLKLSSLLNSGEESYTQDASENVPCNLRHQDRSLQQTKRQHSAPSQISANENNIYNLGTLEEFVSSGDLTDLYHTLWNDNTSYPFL
Procedure: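 Universal 'all 10-mer' protein binding microarrays (Agilent AMADID 015681) probed with GST-tagged S. cerevisiae TFs (full-length or DBD) made by in vitro transcription/translation (PURExpress), about 100-200 nM. Bound TF was detected with fluorescent anti-GST. Each ungapped 8-mer (which stands for itself and its reverse complement) is scored by the PBM enrichment score (E-score), a modified Wilcoxon-Mann-Whitney statistic from -0.5 to +0.5, computed with the Universal PBM Analysis Suite. Scale: above 0.35 generally sequence-specific binding.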

| Sequence | PBM E-score |
| --- | --- |
| ACGTGGAA | -0.0114 |
| ATTCCGTC | 0.42 |
| CCGATCCG | 0.371 |
| AACGGAGA | 0.243 |
| AGGGAAGC | -0.0866 |
| GCCGGGGA | 0.2 |
| CGGAAGCC | 0.416 |
| ATGCGCTG | -0.0256 |
| ATGACCAA | -0.0317 |
| GCTATTCA | 0.0956 |
| AATCTCCG | 0.322 |
| CTTCCGTC | 0.403 |
| GCTGGCAA | 0.0154 |
| CATTCCCG | 0.274 |
| AGATTCAT | -0.0927 |
| CGAGTCGC | -0.0735 |
| CTCCCGCA | 0.145 |
| GCCTCACA | -0.114 |
| AACCAGAG | -0.12 |
| ATCCGCCG | 0.387 |
| GCGCCGCA | 0.151 |
| CGCAGAAG | -0.09 |
| CACTCCGG | 0.351 |
| GATTCCAC | 0.19 |
| AATCCGCC | 0.17 |

| Sequence | PBM E-score |
| --- | --- |
| ATCCGTGG | 0.428 |
| CCCAACCG | 0.00518 |
| CCGGTCGA | 0.167 |
| GAGCGTCC | -0.174 |
| CAGTTACC | -0.0312 |
| GGGGTCCA | -0.138 |
| CCGGACTA | 0.333 |
| ATTGGGCA | -0.131 |
| AACCGGAT | 0.316 |
| CGCCCTCC | 0.0638 |
| CTACAAAG | -0.116 |
| AGGGTCAA | -0.0253 |
| CCGCGCGA | 0.303 |
| ACATCTCG | -0.111 |
| GGGTTGAC | 0.0502 |
| AGCGCGGA | 0.331 |
| ACTAGTAC | -0.105 |
| AGATCCGG | 0.362 |
| CGGAGCCC | 0.208 |
| ATACTCGC | 0.162 |
| AACTCGCT | 0.0814 |
| ACGACACC | 0.0551 |
| GAACTAGC | -0.00564 |
| CGGGGGAA | 0.276 |
| CGCGGACC | 0.437 |

| Sequence | PBM E-score |
| --- | --- |
| ATGTCGGC | -0.0499 |
| GTCACGGA | 0.415 |
| CTGCTCCC | -0.0396 |
| ACTCAACC | -0.035 |
| AAGTTCCG | 0.445 |
| TGACGGCA | 0.135 |
| ATTCCCGA | 0.212 |
| ACGGAAGT | 0.393 |
| CCGGTCCA | 0.0798 |
| GGGAATTA | 0.118 |
| CTGCAGGC | -0.094 |
| CTCCACGC | -0.165 |
| CACCCGTC | 0.215 |
| TATCGAGA | -0.0727 |
| ATAAGCAG | -0.127 |
| CGCGAAAA | 0.096 |
| CGTCCGGC | 0.321 |
| GGTTCCAA | 0.273 |
| GTGGGAAC | -0.0738 |
| GGCGGACC | 0.357 |
| CCGGTTCA | 0.104 |
| ATTACGGA | 0.361 |
| ACAGTTAC | -0.111 |
| CGGAACCC | 0.477 |
| CTCGGAGA | 0.312 |

| Sequence | PBM E-score |
| --- | --- |
| CCGGGTCA | 0.349 |
| GATCCACC | -0.0343 |
| CGCGAGGA | 0.135 |
| AACGGAAG | 0.423 |
| CCGTCGGA | 0.361 |
| ATCCGTGC | 0.267 |
| CGAGAGCG | 0.0432 |
| CCACGGAG | 0.429 |
| CACCCGAG | 0.204 |
| ACATTCCT | -0.0606 |
| ACGGAATG | 0.432 |
| CCTCCGGC | 0.32 |
| ACCACAGG | -0.238 |
| CAGGTGGC | -0.197 |
| CTGGGAAG | -0.176 |
| ATGCCGCG | 0.346 |
| AGGCCTTA | -0.254 |
| CACGTGGA | -0.0333 |
| CGATAGCG | 0.0636 |
| AAAGCTCA | -0.213 |
| CGCAATGC | -0.0405 |
| TGCCGACA | 0.123 |
| CTACGGAC | 0.0596 |
| GGATCGAA | 0.133 |
| CGACCGAA | 0.0221 |

| Sequence | PBM E-score |
| --- | --- |
| GGCCGGAA | 0.431 |
| ATTCCCTA | 0.0152 |
| CCCGGGTC | 0.426 |
| CCCATTGC | -0.0113 |
| CCTCGGAG | 0.283 |
| GCAGTCGC | -0.0644 |
| CGATCTTC | 0.0584 |
| ATTCCGGG | 0.458 |
| TAGCGGCA | 0.107 |
| AACAGGGT | -0.0562 |
| CGGAAGAC | 0.393 |
| CGGATACC | 0.31 |
| ATCCCAGG | 0.113 |
| AACAGCAT | -0.0321 |
| ATGTTGCG | 0.091 |
| AGGAATAC | -0.2 |
| CGGGAATA | 0.331 |
| CGAGAGGC | -0.119 |
| CTGCGGCA | 0.0359 |
| CCGGAAAG | 0.414 |
| AAGGTCAC | -0.213 |
| ACTCCGAA | 0.238 |
| CCCGGGAA | 0.443 |
| TATTCCAA | -0.091 |
| ATCGGTTC | 0.192 |

| Sequence | PBM E-score |
| --- | --- |
| AGCGGAAC | 0.457 |
| TACCCGAA | 0.198 |
| ATGCAGCA | 0.00559 |
| CGCACCAG | 0.133 |
| ATGGAATA | 0.205 |
| CGATTTCA | -0.0484 |
| ATACGGAA | 0.439 |
| AGCTAAAT | -0.165 |
| ACTCCGTA | 0.13 |
| ATCCTTGG | -0.0819 |
| ATTTCCTG | 0.0852 |
| CCACCATA | 0.0173 |
| CTCGCAAA | -0.131 |
| TATCCTGA | -0.107 |
| AACGGTAG | 0.0653 |
| AGAGAAGG | -0.0862 |
| GGATCCGA | 0.399 |
| AAGTTCAG | -0.098 |
| ATACAGAG | -0.223 |
| CTCCGAAG | 0.311 |
| GGGAACTA | 0.0485 |
| CAGGAAGA | 0.0315 |
| CTTGTCCC | 0.19 |
| TCGCTAGA | -0.125 |
| GGGAACCA | -0.0124 |

| Sequence | PBM E-score |
| --- | --- |
| AGGATCCC | 0.152 |
| AACTCGGA | 0.296 |
| CGAGCGGA | 0.359 |
| AACCCGGG | 0.424 |
| AGTCGGAC | 0.117 |
| CCCCGGAG | 0.355 |
| CATTTCTC | 0.0391 |
| CGTGCAGA | -0.148 |
| GCGTACGA | -0.0757 |
| GACCCGCA | 0.0817 |
| CGGCGGCA | 0.226 |
| ACATCGCG | 0.0219 |
| ACTCGGAA | 0.427 |
| AGCAACCT | -0.0661 |
| GTCGGCGA | -0.0361 |
| ACGGAGCC | 0.305 |
| CGGAAGGC | 0.369 |
| TAACGGAA | 0.453 |
| ATGTTCCA | 0.0325 |
| CGCCTGGC | -0.0374 |
| GGCACCCC | -0.0993 |
| TGCGGACA | 0.237 |
